# Assay outcomes: PubChem BioAssay, Broad Institute
# Casp6 inh: inhibitors of human caspase-6; P55212; purified caspase-6, Z-VEID-R110 cleavage fluorescence; AID 686996; actives 0.53% (n = 350,000); inhibition, % at 12.5 µM;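 active means mean inhibition across replicates at least about 35%, with every replicate also reaching that limit, limit read from the data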;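 further: 0% = median of neutral control wells and 100% = no fluorescence left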
# GSIS activator: primary screen for activators of insulin secretion dependent on glucose, INS-1E cells, GLuc reporter luminescence; INS-1E GLuc reporter insulin secretion, 2-3 h; activation, % at 16.6 µM; actives 0.61% (n = 370,000); AID 743287;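 active means lowest replicate activation of at least 40%, so every replicate reaches that level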;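 further: 0% = median of neutral control wells and 100% = median of IBMX positive control wells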
# FGF22 binding-1: shifts melting point of recombinant human FGF22; Q9HCT0; recombinant FGF22 thermal shift, SYPRO orange fluorescence; percent of sucrose octasulfate shift, DMSO zero; activity (Tm shift, normalised), % at 9.99 µM; actives 1.5% (n = 340,000);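 active means mean Tm shift, scaled 0 neutral to 100 positive control, at about 1.3% or above, every replicate too, limit read from the data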
# SIRT5 inh: inhibitors of human sirtuin-5 desuccinylase; AID 652115; Purified SirT5, succinyl-peptide AMC, trypsin-coupled fluorescence; actives 1.1% (n = 330,000); Q9NXA8; inhibition, % at 15 µM; in the data active means inhibition above about 15%
# ERAP1 inh: inhibitors of human ERAP1 aminopeptidase. recombinant ERAP1, Leu-AMC fluorescence, 60 min. inhibition, % at 10.7 µM. actives 0.15% (n = 340,000). AID 652197;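 active means mean replicate inhibition of at least 30%, or all replicates individually reaching that 30% level; inactive means mean below 30% and not every replicate reaching it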;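 further: 0% = neutral control wells and 100% = L-leucinethiol positive control wells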
# Target sequence (Q9NZ08 whole entry, looked up): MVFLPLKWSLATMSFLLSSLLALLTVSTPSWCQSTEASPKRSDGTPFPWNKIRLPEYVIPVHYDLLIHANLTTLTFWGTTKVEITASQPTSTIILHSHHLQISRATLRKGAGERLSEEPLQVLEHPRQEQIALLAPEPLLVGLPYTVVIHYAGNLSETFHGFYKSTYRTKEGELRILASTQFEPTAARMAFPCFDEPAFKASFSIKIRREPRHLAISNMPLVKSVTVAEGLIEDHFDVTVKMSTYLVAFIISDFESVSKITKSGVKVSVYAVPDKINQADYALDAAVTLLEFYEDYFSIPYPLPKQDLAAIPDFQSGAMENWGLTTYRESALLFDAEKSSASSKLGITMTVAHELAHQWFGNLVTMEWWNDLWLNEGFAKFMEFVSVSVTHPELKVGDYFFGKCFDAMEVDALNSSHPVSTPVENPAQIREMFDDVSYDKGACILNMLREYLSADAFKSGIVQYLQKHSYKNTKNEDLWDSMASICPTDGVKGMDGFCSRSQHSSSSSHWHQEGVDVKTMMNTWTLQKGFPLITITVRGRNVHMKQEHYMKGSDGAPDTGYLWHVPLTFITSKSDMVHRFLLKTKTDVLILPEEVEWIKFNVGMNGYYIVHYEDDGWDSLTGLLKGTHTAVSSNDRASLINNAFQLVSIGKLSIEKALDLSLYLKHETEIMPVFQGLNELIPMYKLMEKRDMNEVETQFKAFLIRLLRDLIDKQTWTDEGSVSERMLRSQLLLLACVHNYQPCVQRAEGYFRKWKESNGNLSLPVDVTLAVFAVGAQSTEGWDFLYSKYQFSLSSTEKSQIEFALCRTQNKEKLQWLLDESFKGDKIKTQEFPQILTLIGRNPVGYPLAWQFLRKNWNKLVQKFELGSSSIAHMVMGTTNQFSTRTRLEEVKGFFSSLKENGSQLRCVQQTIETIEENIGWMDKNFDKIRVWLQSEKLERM
# FGF22 binding-2: binders of human FGF22 by thermal shift. shares compounds with FGF22 binding-1. recombinant FGF22 thermal shift, SYPRO orange fluorescence. thermal shift activity, °C (ΔTm) at 38 µM. actives 2% (n = 1,000). AID 720646;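 active means fitted rise in melting shift crosses a set limit at or below the top valid dose tested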
# FGF22 TSA DP: binds human FGF22 shifting its melting temperature. 50 tested, under 10 active. Thermal shift assay, SYPRO orange, melting temperature shift. Tm shift (activity), % at 38 µM. shares compounds with FGF22 binding-1;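 active means compounds whose fitted dose curve of melting temperature shift rises past a set threshold within the tested doses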
# SYPRO no-protein: shows thermal shift signal without protein, FGF22 counter-screen; shares compounds with FGF22 binding-1; compound-only SYPRO orange thermal shift counter-screen, no protein; AC50, µM (titrated, usually from 38 µM); actives 2% (n = 1,000);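 active means rising signal whose fitted curve reaches the 0.54 level within the top valid dose, showing a melting point, actives reach about 13 µM in these data; inactive means the rest, including activity in the opposite direction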; further: value is where the raw curve crosses a fixed level and not half-maximal
# * marks the source's active call; other numbers are inactive results; i = inactive; x = no result shown; [ ] = another dose, or the depositor's remark. This is a sample that favours compounds with a hit; in the whole collection about 3.3% have one here.
SMILES,Casp6 inh,GSIS activator,FGF22 binding-1,SIRT5 inh,ERAP1 inh,FGF22 binding-2,SYPRO no-protein,others
COc1cccc(C(=O)Nc2cccc(NC(=O)c3cccs3)c2)c1,-1,-12,1.9*,1,-6,-0.032,i,
CC(=O)N(C)C[C@@H]1Oc2cc(C#Cc3ccc(F)cc3)ccc2S(=O)(=O)N([C@H](C)CO)C[C@@H]1C,0,-16,0,0,0,x,x,
O=C(C[C@@H]1CC[C@@H](NC(=O)NC2CCCCC2)[C@H](CO)O1)NCc1ccc(Cl)cc1,1,10,0,-2,1,x,x,
COc1cc(CCC(=O)OCC(=O)Nc2ccc(C)cc2Br)cc(OC)c1OC,0,0,28*,-3,-3,0.003,i,
CNC(=O)C[C@H]1CC[C@@H]2[C@H](COc3ccc(NC(=O)c4cccc(OC)c4)cc3C(=O)N2C)O1,0,12,0,2,0,x,x,
CC(=O)Nc1ccc(S(=O)(=O)Nc2nc3ccccc3nc2Nc2cccc(O)c2)cc1,3,5,x,5,-2,x,x,
COc1ccccc1S(=O)(=O)N(C)C[C@@H]1Oc2cc(C#CCC(C)C)ccc2S(=O)(=O)N([C@@H](C)CO)C[C@H]1C,9,-20,21*,30*,3,-1.1[42 µM],i,
COc1ccc(N(C)S(=O)(=O)c2cccc(C(=O)Nc3ccc(N4CCOCC4)cc3)c2)cc1,2,-9,2.3*,2,-1,0.12,i,
Cc1nc2ccccc2c2oc(C(=O)NCc3ccc4c(c3)OCO4)cc12,2,-46,11*,3,-3,-4.6[19.5 µM],6.3µM*,
Cc1ccc(-n2nc(C)c(/C=N/NC(=O)c3cccnc3)c2Cl)cc1,2,-3,0,-2,1,x,x,
O=S1(=O)N=C(N(Cc2cccs2)c2ccc(O)cc2)c2ccccc21,4,-5,1.4*,1,5,x,i,FGF22 TSA DP=0
C/C=C/c1ccc([C@H]2[C@@H](CO)N(C(C)=O)C23CN(C(=O)c2ccc(F)cc2)C3)cc1,-2,-17,1.4*,1,1,-0.22,i,
Nc1[nH]c(C(=O)c2ccccc2)c(-c2ccc(Br)cc2)c1C(=O)c1ccccc1,1,-4,0,1,-1,x,x,
COc1ccc(Cc2nnc(-c3ccccc3)o2)cc1,0,46*,17*,12,x,0.2,i,
O=C1C(=O)C(c2ccccc2)C(=O)C1c1ccccc1 (centres undefined),1,-4,5.8*,2,0,0.007,i,
COc1cc(NC(=O)c2ccc3c(c2)OCCO3)ccc1NC(=O)c1cccs1,4,-31,2.0*,4,-14,-0.2,10µM*,
C[C@H](CO)N1C[C@H](C)[C@H](CN(C)C)Oc2ccc(NC(=O)Nc3ccccc3)cc2C1=O,1,11,0,0,-1,x,x,
COCC(=O)N1CC2(C1)[C@H](c1ccccc1)[C@@H](CO)N2C(=O)NC1CCCC1,2,2,1.3*,0,1,0.018,i,
CC(CCc1ccccc1)NC(=O)COC(=O)c1ccc(S(C)(=O)=O)c([N+](=O)[O-])c1 (centres undefined),-3,9,0,-2,-2,x,x,
O=C1NCCCN1Cc1ccc(F)cc1,x,7,x,x,x,x,x,
CN1CCN(C(=O)C[C@H]2C=C[C@@H](NC(=O)c3ccc4c(c3)OCO4)[C@H](CO)O2)CC1,1,-17,1.2*,4,-1,0.14[42 µM],i,
C[C@H]1CN([C@@H](C)CO)C(=O)Cc2cc(NC(=O)CCCCCC(=O)Nc3ccccc3N)ccc2O[C@@H]1CN(C)C(=O)Nc1ccc(F)cc1,-2,-6,-1,-1,2,x,x,
O=C(C[C@@H]1CC[C@H](NC(=O)c2ccc3c(c2)OCO3)[C@H](CO)O1)NCc1ccc(Oc2ccccc2)cc1,2,-7,16*,-3,4,0.34[42 µM],i,
COc1ccccc1-c1cccc(-c2nc(C(=O)NCc3ccncc3)cc3c2[C@@H](CCO)N([S@](=O)C(C)(C)C)C3)c1,-2,-30,24*,1,-1,0.11,i,
Cc1ccc(C(=O)c2ccc([N+](=O)[O-])cc2)cc1,x,17,x,x,x,x,x,
SMILES,Casp6 inh,GSIS activator,FGF22 binding-1,SIRT5 inh,ERAP1 inh,FGF22 binding-2,SYPRO no-protein,others
Cc1ccc(OCCCC(=O)Nc2ccc(S(=O)(=O)N3CCOCC3)cc2)cc1,4,-30,2.5*,3,0,-0.17,i,FGF22 TSA DP=0
Cc1ccc(NC(=O)CN(C)C(C)C(=O)Nc2ccc(S(=O)(=O)N3CCCC3)cc2)cc1 (centres undefined),2,-13,13*,8,3,0.009,i,
COc1ccc(NC(=O)Nc2ccc3c(c2)CC(=O)N([C@H](C)CO)C[C@H](C)[C@@H](CN(C)Cc2ccc4c(c2)OCO4)O3)cc1,0,-9,0,3,1,x,x,
C[C@@H]1CCCCO[C@H](CN(C)C(=O)Nc2cccc3ccccc23)[C@@H](C)CN([C@H](C)CO)C(=O)c2cc(NS(=O)(=O)c3cn(C)cn3)ccc2O1,x,-5,0,x,x,x,x,
Cc1[nH]c2ccccc2c1CC#N,1,12,0,2,0,x,x,
CCn1c(C(C)NC(C)=O)nc2ccccc21 (centres undefined),0,13,0,-4,4,x,x,
CCOCCCNC(=O)C(c1ccc(C)cc1)N(Cc1cccs1)C(=O)c1ccccn1 (centres undefined),2,-15,0,-1,2,x,x,
Cc1noc(C)c1S(=O)(=O)Nc1ccc2c(c1)C(=O)N([C@@H](C)CO)C[C@H](C)[C@@H](CN(C)C(=O)Nc1ccc(C(F)(F)F)cc1)O2,-3,-10,0,1,-4,x,x,
O=C(C[C@H]1C[C@H]2c3cc(NC(=O)NC4CCCC4)ccc3O[C@H]2[C@@H](CO)O1)NCCc1ccccc1,-2,-14,0,-6,-1,x,x,
Oc1c(CN2CCOCC2)cc(CN2CCOCC2)c(O)c1O,-6,7,1.4*,x,23,0.096,i,
COCC(=O)N1[C@@H](CO)[C@@H](c2ccc(-c3cccc(OC)c3)cc2)C12CN(C(C)=O)C2,0,-7,0,-2,-1,x,x,
CCCCn1cnc2c(SCc3cccc(F)c3)nc(N)nc21,1,-18,23*,-1,1,0.048,i,
CCCCN(C(=O)c1ccc2c(c1)OCCO2)c1c(N)n(CCCC)c(=O)[nH]c1=O,4,7,21*,-3,2,0.11,i,
O=C(c1cccc(F)c1)N1C[C@@H]2[C@H](c3ccccc31)[C@H](CO)N2C(=O)C1CCCCC1,-2,-10,66*,3,-1,-0.081[42 µM],i,
